Experimental findings from paper PMC9911399, “Two distinct binding modes provide the RNA-binding protein RbFox with extraordinary sequence specificity” are described below.

Positions count from the first letter of the chain named. In all, about 16,000 sequences were measured (“ka relative to ugcaugu”: median about 0.096, highest 2% from about 0.35 on). The list comes from a sample in which the highest values are over-represented; it also holds similar and randomly drawn sequences.

Sequences and labels used below:
T1: RBFOX1 RRM RbFoxmut (Fox-RRM*) (Homo sapiens, UniProt Q9NWB1 109-208, R118D;E147R;N151S;E152T)
T1 sequence: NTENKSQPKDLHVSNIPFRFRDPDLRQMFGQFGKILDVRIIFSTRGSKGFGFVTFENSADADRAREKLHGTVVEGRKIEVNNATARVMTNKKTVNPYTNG

B1: AUGCCGC (DNA:RNA)
RNA: GGGAGACCGGAAUUCAGAUUGUCCAUGCCGCUUAAAUCCCGUCGUAGCCACCA
DNA 1: CAATCTGAATTCCGGTCTCCC
DNA 2: TGGTGGCTACGACGGGATT
B2: ACACGGC (DNA:RNA)
RNA: B1 RNA with U26C, G27A, C29G
DNA 1: CAATCTGAATTCCGGTCTCCC
DNA 2: TGGTGGCTACGACGGGATT
B3: UUUUCCC (DNA:RNA)
RNA: B1 RNA with A25U, G27U, C28U, G30C
DNA 1: CAATCTGAATTCCGGTCTCCC
DNA 2: TGGTGGCTACGACGGGATT
B4: GGGACUG (DNA:RNA)
RNA: B1 RNA with A25G, U26G, C28A, G30U, C31G
DNA 1: CAATCTGAATTCCGGTCTCCC
DNA 2: TGGTGGCTACGACGGGATT
B5: UCCAGUU (DNA:RNA)
RNA: GGGAGACCGGAAUUCAGAUUGUCCUCCAGUUUUAAAUCCCGUCGUAGCCACCA
DNA 1: CAATCTGAATTCCGGTCTCCC
DNA 2: TGGTGGCTACGACGGGATT
B6: CGAUCAG (DNA:RNA)
RNA: B1 RNA with A25C, U26G, G27A, C28U, G30A, C31G
DNA 1: CAATCTGAATTCCGGTCTCCC
DNA 2: TGGTGGCTACGACGGGATT
B7: AUUGUAA (DNA:RNA)
RNA: B1 RNA with G27U, C28G, C29U, G30A, C31A
DNA 1: CAATCTGAATTCCGGTCTCCC
DNA 2: TGGTGGCTACGACGGGATT
B8: UUUGUUC (DNA:RNA)
RNA: B1 RNA with A25U, G27U, C28G, C29U, G30U
DNA 1: CAATCTGAATTCCGGTCTCCC
DNA 2: TGGTGGCTACGACGGGATT
B9: GCGCGAC (DNA:RNA)
RNA: B1 RNA with A25G, U26C, C29G, G30A
DNA 1: CAATCTGAATTCCGGTCTCCC
DNA 2: TGGTGGCTACGACGGGATT
B10: UUAAGCC (DNA:RNA)
RNA: B5 RNA with C26U, C27A, U30C, U31C
DNA 1: CAATCTGAATTCCGGTCTCCC
DNA 2: TGGTGGCTACGACGGGATT
B11: CCCGAUC (DNA:RNA)
RNA: B5 RNA with U25C, A28G, G29A, U31C
DNA 1: CAATCTGAATTCCGGTCTCCC
DNA 2: TGGTGGCTACGACGGGATT
B12: CUUCGGU (DNA:RNA)
RNA: B1 RNA with A25C, G27U, C29G, C31U
DNA 1: CAATCTGAATTCCGGTCTCCC
DNA 2: TGGTGGCTACGACGGGATT
B13: AAGGCAA (DNA:RNA)
RNA: B1 RNA with U26A, C28G, G30A, C31A
DNA 1: CAATCTGAATTCCGGTCTCCC
DNA 2: TGGTGGCTACGACGGGATT
B14: AGAUUGC (DNA:RNA)
RNA: B1 RNA with U26G, G27A, C28U, C29U
DNA 1: CAATCTGAATTCCGGTCTCCC
DNA 2: TGGTGGCTACGACGGGATT
B15: AAAAUGC (DNA:RNA)
RNA: B1 RNA with U26A, G27A, C28A, C29U
DNA 1: CAATCTGAATTCCGGTCTCCC
DNA 2: TGGTGGCTACGACGGGATT
B16: AGAAUGC (DNA:RNA)
RNA: B1 RNA with U26G, G27A, C28A, C29U
DNA 1: CAATCTGAATTCCGGTCTCCC
DNA 2: TGGTGGCTACGACGGGATT
B17: UGAAUGA (DNA:RNA)
RNA: B5 RNA with C26G, C27A, G29U, U30G, U31A
DNA 1: CAATCTGAATTCCGGTCTCCC
DNA 2: TGGTGGCTACGACGGGATT
B18: UGAUGAA (DNA:RNA)
RNA: B5 RNA with C26G, C27A, A28U, U30A, U31A
DNA 1: CAATCTGAATTCCGGTCTCCC
DNA 2: TGGTGGCTACGACGGGATT
B19: UGAUUGA (DNA:RNA)
RNA: B1 RNA with A25U, U26G, G27A, C28U, C29U, C31A
DNA 1: CAATCTGAATTCCGGTCTCCC
DNA 2: TGGTGGCTACGACGGGATT
B20: UCGUUCG (DNA:RNA)
RNA: B5 RNA with C27G, A28U, G29U, U30C, U31G
DNA 1: CAATCTGAATTCCGGTCTCCC
DNA 2: TGGTGGCTACGACGGGATT
B21: AGCCUAC (DNA:RNA)
RNA: B1 RNA with U26G, G27C, C29U, G30A
DNA 1: CAATCTGAATTCCGGTCTCCC
DNA 2: TGGTGGCTACGACGGGATT
B22: CCUGUCC (DNA:RNA)
RNA: B1 RNA with A25C, U26C, G27U, C28G, C29U, G30C
DNA 1: CAATCTGAATTCCGGTCTCCC
DNA 2: TGGTGGCTACGACGGGATT
B23: GAUUAGG (DNA:RNA)
RNA: B1 RNA with A25G, U26A, G27U, C28U, C29A, C31G
DNA 1: CAATCTGAATTCCGGTCTCCC
DNA 2: TGGTGGCTACGACGGGATT
B24: CGCAGCG (DNA:RNA)
RNA: B5 RNA with U25C, C26G, U30C, U31G
DNA 1: CAATCTGAATTCCGGTCTCCC
DNA 2: TGGTGGCTACGACGGGATT
B25: UGGCCUG (DNA:RNA)
RNA: B1 RNA with A25U, U26G, G30U, C31G
DNA 1: CAATCTGAATTCCGGTCTCCC
DNA 2: TGGTGGCTACGACGGGATT
B26: AUUGCCU (DNA:RNA)
RNA: B1 RNA with G27U, C28G, G30C, C31U
DNA 1: CAATCTGAATTCCGGTCTCCC
DNA 2: TGGTGGCTACGACGGGATT
B27: UGCUGCC (DNA:RNA)
RNA: B5 RNA with C26G, A28U, U30C, U31C
DNA 1: CAATCTGAATTCCGGTCTCCC
DNA 2: TGGTGGCTACGACGGGATT
B28: UGCCUCC (DNA:RNA)
RNA: B1 RNA with A25U, U26G, G27C, C29U, G30C
DNA 1: CAATCTGAATTCCGGTCTCCC
DNA 2: TGGTGGCTACGACGGGATT
B29: UGUGGCC (DNA:RNA)
RNA: B5 RNA with C26G, C27U, A28G, U30C, U31C
DNA 1: CAATCTGAATTCCGGTCTCCC
DNA 2: TGGTGGCTACGACGGGATT
B30: UGUUGCC (DNA:RNA)
RNA: B5 RNA with C26G, C27U, A28U, U30C, U31C
DNA 1: CAATCTGAATTCCGGTCTCCC
DNA 2: TGGTGGCTACGACGGGATT
B31: AUUUGCC (DNA:RNA)
RNA: B1 RNA with G27U, C28U, C29G, G30C
DNA 1: CAATCTGAATTCCGGTCTCCC
DNA 2: TGGTGGCTACGACGGGATT
B32: UGGCCUC (DNA:RNA)
RNA: B1 RNA with A25U, U26G, G30U
DNA 1: CAATCTGAATTCCGGTCTCCC
DNA 2: TGGTGGCTACGACGGGATT
B33: UGCCUUG (DNA:RNA)
RNA: B5 RNA with C26G, A28C, G29U, U31G
DNA 1: CAATCTGAATTCCGGTCTCCC
DNA 2: TGGTGGCTACGACGGGATT
B34: CAUUGCC (DNA:RNA)
RNA: B1 RNA with A25C, U26A, G27U, C28U, C29G, G30C
DNA 1: CAATCTGAATTCCGGTCTCCC
DNA 2: TGGTGGCTACGACGGGATT
B35: UUGCCUG (DNA:RNA)
RNA: B1 RNA with A25U, G30U, C31G
DNA 1: CAATCTGAATTCCGGTCTCCC
DNA 2: TGGTGGCTACGACGGGATT
B36: UGUAGCC (DNA:RNA)
RNA: B5 RNA with C26G, C27U, U30C, U31C
DNA 1: CAATCTGAATTCCGGTCTCCC
DNA 2: TGGTGGCTACGACGGGATT

This experiment concerns the target T1, RBFOX1 RRM RbFoxmut (Fox-RRM*). Put plainly: EMSA; HiTS-Eq, 1 nM pool, 10 min; buffer printed only for the single-RNA assays: 10 mM Tris pH 7.5, 150 mM NaCl, 3.4 mM EDTA, 0.001% NP-40, 30 C. The conditions noted are these: tags: His6 N-terminal (pET28a); label: 5' 32P. In short, it runs like this: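 These values rest on relative association constants, computed from read-count changes of each RNA species versus the control reaction and normalised to the cognate motif. Reads came from free RNA recovered by 8% native PAGE after purified RbFox RRM (wild type or mutant) at increasing concentrations was equilibrated for 10 min in 50 µL with 1 nM of a 5′-radiolabelled pool with 7 randomized nucleotides and DNA-annealed flanks.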
(Mobility shift assays separate free from complexed probe on a gel.)
For B1, the binding signal is 0.11 KA relative to UGCAUGU.

Consider B2, for which the binding signal was 0.115 KA relative to UGCAUGU.

Regarding B3, the binding signal was 0.0312 KA relative to UGCAUGU.

In the case of B4, the binding signal is 0.266 KA relative to UGCAUGU.

With B5, the binding signal was 0.0717 KA relative to UGCAUGU.

In the case of B6, the binding signal was 0.0789 KA relative to UGCAUGU.

For the molecule B7, the binding signal was 0.154 KA relative to UGCAUGU.

With B8, the binding signal was 0.0935 KA relative to UGCAUGU.

Turning to B9, the binding signal is 0.0897 KA relative to UGCAUGU.

B10: the binding signal is 0.106 KA relative to UGCAUGU.

For B11, the binding signal was 0.0576 KA relative to UGCAUGU.

Turning to B12, the binding signal is 0.095 KA relative to UGCAUGU.

With B13, the binding signal is 0.061 KA relative to UGCAUGU.

On to B14, for which the binding signal is 0.14 KA relative to UGCAUGU.

As to B15, the binding signal is 0.0633 KA relative to UGCAUGU.

Turning to B16, the binding signal was 0.408 KA relative to UGCAUGU.

Turning to B17, the binding signal was 0.46 KA relative to UGCAUGU.

On to B18, for which the binding signal is 0.122 KA relative to UGCAUGU.

Regarding B19, the binding signal was 0.209 KA relative to UGCAUGU.

As to B20, the binding signal was 0.218 KA relative to UGCAUGU.

Take B21: the binding signal is 0.0767 KA relative to UGCAUGU.

As to B22, the binding signal is 0.074 KA relative to UGCAUGU.

Consider B23, for which the binding signal is 0.0809 KA relative to UGCAUGU.

Take B24: the binding signal was 0.135 KA relative to UGCAUGU.

On to B25, for which the binding signal is 0.359 KA relative to UGCAUGU.

Consider B26, for which the binding signal is 0.108 KA relative to UGCAUGU.

With B27, the binding signal is 0.298 KA relative to UGCAUGU.

Consider B28, for which the binding signal was 0.155 KA relative to UGCAUGU.

For the molecule B29, the binding signal was 0.263 KA relative to UGCAUGU.

With B30, the binding signal is 0.296 KA relative to UGCAUGU.

Consider B31, for which the binding signal was 0.257 KA relative to UGCAUGU.

For the molecule B32, the binding signal was 0.106 KA relative to UGCAUGU.

Consider B33, for which the binding signal is 1.27 KA relative to UGCAUGU.

In the case of B34, the binding signal is 0.374 KA relative to UGCAUGU.

Take B35: the binding signal was 0.377 KA relative to UGCAUGU.

Take B36: the binding signal was 0.141 KA relative to UGCAUGU.
